The source of these data is PubChem BioAssay (NCATS).

Experiment [1] addresses Estrogen receptor (Homo sapiens) (UniProt P03372). The experiment is described as follows: qHTS assay for small molecule agonists of estrogen receptor alpha signaling (AID 588514; calls by dose curve;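 note: 0% = vehicle only and 100% = reference agonist; nearly all actives have a fitted effect of over 70% in size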). The procedure, abridged: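 ER-alpha-UAS-bla GripTite HEK 293 cells in medium with 2% charcoal/dextran-treated FBS were treated with compound titrations at 37 C for 18 hrs; beta-lactamase reporter read by CCF4 fluorescence after 2 hrs at RT.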

Experiment [2] concerns the target Retinoic acid receptor RXR-alpha (Homo sapiens) (UniProt P19793). Nature of the experiment: qHTS assay for small molecule agonists of retinoid X receptor alpha signaling (AID 588544; calls by dose curve; note: potency is the fitted concentration of half-maximal effect;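 for activation: 0% = DMSO basal wells and 100% = reference agonist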).
A short description of experiment [3]: qHTS assay for environmental chemicals that activate the Aryl hydrocarbon Receptor (AhR) signaling pathway (AID 651777). Note: % of control where 0% means no effect; nearly all actives have a fitted effect of over 15% in size. Conditions: 1A2-DRE human hepatoma cells, luciferase, 24 h; activation: stronger effect = higher value. The procedure, abridged: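 Measured luciferase activity, read 30 min after One-Glo addition at room temperature, from human hepatoma cells bearing a dioxin response element–CYP1A2 promoter reporter and exposed to compound for 24 hr at 37 C.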
Background: In qHTS, concentration-response curves come from the screen itself.

The target in experiment [4] is Peroxisome proliferator-activated receptor alpha (Homo sapiens) (UniProt Q07869). Nature of the experiment: qHTS assay for small molecule agonists of the peroxisome proliferator-activated receptor alpha (PPARalpha) signaling pathway (AID 651778). For max response: % of control where 0% means no effect. Note: potency is the fitted concentration of half-maximal effect. Conditions: PathHunter PPARalpha complementation, chemiluminescence, 6 h; max response: stronger effect = higher value. The method, boiled down:
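Cells plated at 2,000/well and held overnight at 37 C, 5% CO2, then compound added by pin tool for 6 hr; after PathHunter detection reagent and 60 min at room temperature, chemiluminescence from enzyme complementation was read.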

Experiment [5] in a line: qHTS assay for cell viability of HEK293 cells (AID 743288). Note: nearly all actives have a fitted effect of over 50% in size. Note: potency is the fitted concentration of half-maximal effect. The note with it: ATP luminescence (CellTiter-Glo), 18 h; max response: stronger effect = lower value. The procedure, abridged: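 Environmental chemicals tested in qHTS format against parental HEK293 cells; 18 h treatment, 37 C; read-out ATP luminescence (CellTiter-Glo), 30 min RT development.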
Experiment [6] addresses Glucocorticoid receptor (Homo sapiens) (UniProt P04150). Nature of the experiment: qHTS assay for small molecule antagonists of glucocorticoid receptor signaling (AID 588533; active = well fitted inhibition curve with a large enough effect in the signal ratio, with a control signal flat, not every such curve was filed as active; the % refers to the signal ratio;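 note: cells stimulated with 2 nM dexamethasone as agonist; % is set by controls: 0 for no effect and ±100 for the full control effect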). The procedure, abridged: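 Antagonist-mode qHTS: compound titrations added to GRE-bla HeLa cells, then dexamethasone 2 nM final; 18 h, 37 C. CCF4 FRET fluorescence normalized to dexamethasone and DMSO; IC50 from Hill fit.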

Experiment [7] addresses Vitamin D3 receptor (Homo sapiens) (UniProt P11473). The experiment is described as follows: qHTS assay for small molecule antagonists of vitamin D receptor signaling (AID 588541; calls by dose curve;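 note: receptor activated by calcitriol during compound treatment; series mostly up to about 77 µM; % is set by controls: 0 for no effect and ±100 for the full control effect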). The method, boiled down: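 VDR-UAS-bla HEK293T cells (2000/well, 2% charcoal-stripped FBS) were treated with titrated compounds plus 1-alpha,25-dihydroxyvitamin D3 (50 nM or 3 nM final) for 16 h at 37 C. CCF4 beta-lactamase fluorescence was read; Hill fits gave IC50.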

Experiment [8] deals with Thyroid hormone receptor beta (Homo sapiens) (UniProt P10828). The experiment is described as follows: qHTS assay for small molecule agonists of thyroid hormone receptor beta signaling (AID 588545; calls by dose curve). The procedure, abridged:
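Agonist activity was read as beta-lactamase CCF4 fluorescence (405 ex, 460/530 em), scaled between DMSO (0%) and 10 nM T3 (100%), then Hill-fitted for EC50 and efficacy. HEK 293 TR-UAS-bla cells in 2% charcoal/dextran FBS medium were exposed 18 h at 37 C.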

Experiment [9] has the same target. The experiment is described as follows: qHTS assay for small molecule antagonists of thyroid hormone receptor beta signaling (AID 588547; active = well fitted inhibition curve with a large enough effect in the signal ratio, with a control signal flat, not every such curve was filed as active; the % refers to the signal ratio;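 note: cells stimulated with 0.4 nM T3 agonist during compound exposure; series mostly up to about 77 µM; % is set by controls: 0 for no effect and ±100 for the full control effect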). The note with it: TR-UAS-bla HEK293, beta-lactamase ratio, antagonist mode, 18 h. The procedure, abridged:
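TR-UAS-bla GripTite HEK293 cells in 2% charcoal/dextran FBS medium were preincubated 4 h at 37 C, given compound (0.59 nM to 92 uM) plus 0.4 nM T3 (final) for 18 h, then CCF4 for 2 h at RT; Hill fit gave IC50.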

Experiment [10] can be described thus: qHTS assay for small molecule activators of the p53 signaling pathway (AID 651743; active = well fitted activation curve with a large enough effect in the signal ratio, not every such curve was filed as active; the % refers to the signal ratio; note: series mostly up to about 92 µM; % of control where 0% means no effect). The note with it: HCT-116 p53RE-bla, beta-lactamase FRET ratio, 16 h; activation: stronger effect = higher value. The procedure, abridged: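 p53RE-bla HCT-116 cells with a stably integrated beta-lactamase reporter under p53 response elements were plated, rested 5 hours at 37 C/5% CO2, then exposed to compounds in DMSO for 16 hours at 37 C. LiveBLAzer B/G FRET substrate was read after 2 hours at room temperature.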

Experiment [11] in a line: qHTS assay for small molecule activators of the nuclear factor-kappa B (NF-kB) signaling pathway (AID 651749; active = well fitted activation curve with a large enough effect in the signal ratio; the % refers to the signal ratio; note: series mostly up to about 77 µM; % of control where 0% means no effect). Conditions: NF-kB-bla ME-180 cells, beta-lactamase FRET ratio, 16 h; activation: stronger effect = higher value. The procedure, abridged: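 ME-180 cells stably carrying a beta-lactamase reporter under an NF-kB response element were exposed to compound or DMSO vehicle for 16 hr at 37C, 5% CO2. Pathway activation was read by FRET, since reporter expression disrupts FRET.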

Experiment [12] in a line: qHTS assay for small molecule agonists of the antioxidant response element (ARE) signaling pathway measured by Nrf2-dependant transcriptional activity - cell viability counter screen (AID 720653; active = well fitted curve in the direction sought with a large enough effect in the repeat runs; an effect the other way counts as inactive or inconclusive; note: % is set by controls: 0 for no effect and ±100 for the full control effect). The note with it: ARE-bla HepG2 viability, CellTiter-Glo ATP luminescence, 16 h; max response: stronger effect = lower value. The method, boiled down: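 ARE-bla HepG2 cells (2,000/well) rested 5 hrs at 37C/5% CO2, then exposed to compounds in DMSO for 16 hrs. Viability was read in the same wells as intracellular ATP by luminescence, 30 min at room temperature after reagent addition.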

The nature of experiment [13]: qHTS assay for cell viability of the p53RE-bla HCT-116 cell line (AID 743292). Note: % is set by controls: 0 for no effect and ±100 for the full control effect; nearly all actives have a fitted effect of over 55% in size. The procedure, abridged: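 Intracellular ATP of p53RE-bla HCT-116 cells measured by luciferase luminescence following 16 h compound incubation at 37 C; DMSO-only wells served as vehicle controls.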
Experiment [14] is described as follows: qHTS assay for small molecule agonists of the antioxidant response element (ARE) signaling pathway measured by Nrf2-dependant transcriptional activity (AID 720636; active = well fitted curve in the direction sought with a large enough effect in the repeat runs; an effect the other way counts as inactive or inconclusive;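 note: HepG2 cells with an ARE-driven luciferase reporter; % of control where 0% means no effect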). The procedure, abridged:
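In HepG2 cells engineered with an Nrf2-responsive luciferase gene, ARE induction was quantified as luminescence after 16 hr compound treatment at 37 C.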

Experiment [15] addresses Peroxisome proliferator-activated receptor delta (Homo sapiens) (UniProt Q03181). The experiment is described as follows: qHTS assay for small molecule agonists of peroxisome proliferator-activated receptor delta signaling (AID 588534; calls by dose curve;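 note: 0% = DMSO basal wells and 100% = positive control agonist at 10 µM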). The method, boiled down: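 Cell-based beta-lactamase reporter assay run in agonist mode: cells seeded and incubated 5 hrs at 37 C, compounds added and incubated 18 hrs at 37 C. CCF4 dye fluorescence read after 2 hrs at RT; EC50 and efficacy from Hill fits.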

Experiment [16] in a line: qHTS assay for small molecule antagonists of peroxisome proliferator-activated receptor delta signaling (AID 588535; active = well fitted inhibition curve with a large enough effect in the signal ratio, with a control signal flat, not every such curve was filed as active; the % refers to the signal ratio;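 for max response: cells co-treated with a PPAR-delta agonist as stimulator during compound exposure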). Conditions: HEK293T PPARd-UAS-bla, beta-lactamase FRET ratio, 18 h; 460 nm channel. The method, boiled down:
(§1)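 GeneBLAzer PPAR-delta-UAS-bla HEK293T cells in medium with 2% charcoal/dextran FBS were preincubated 5 hrs at 37 C, then given compounds, incubated 18 hrs at 37 C, and read by CCF4 beta-lactamase fluorescence; IC50 from Hill fits.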

The target of experiment [17] is Peroxisome proliferator-activated receptor delta (Homo sapiens) (UniProt Q03181). The description is as above. The method, boiled down: as §1
Chain of Peroxisome proliferator-activated receptor delta (Homo sapiens) (Q03181 whole entry, looked up): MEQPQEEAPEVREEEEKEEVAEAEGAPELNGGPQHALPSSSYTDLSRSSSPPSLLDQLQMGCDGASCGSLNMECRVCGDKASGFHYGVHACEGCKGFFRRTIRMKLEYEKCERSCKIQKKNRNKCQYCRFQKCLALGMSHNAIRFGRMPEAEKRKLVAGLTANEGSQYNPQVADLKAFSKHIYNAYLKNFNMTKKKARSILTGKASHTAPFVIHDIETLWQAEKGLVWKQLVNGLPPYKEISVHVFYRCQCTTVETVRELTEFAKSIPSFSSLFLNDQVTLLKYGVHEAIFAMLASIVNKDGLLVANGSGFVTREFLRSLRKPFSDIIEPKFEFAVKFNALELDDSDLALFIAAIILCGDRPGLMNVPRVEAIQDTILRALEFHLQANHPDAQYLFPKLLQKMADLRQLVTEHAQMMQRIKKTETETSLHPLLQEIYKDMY
The nature of experiment [18]: qHTS assay for small molecule antagonists of retinoid X receptor alpha signaling (AID 588546; active = well fitted inhibition curve with a large enough effect in the signal ratio, with a control signal flat, not every such curve was filed as active; the % refers to the signal ratio). The note with it: HEK293T RXRa-UAS-bla, beta-lactamase ratio, antagonist mode; measured here: W530 green channel, cytotoxicity proxy. The method, boiled down: (§2)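 Beta-lactamase reporter inhibition, read as CCF4 fluorescence ratio (ex 405, em 460/530 nm) after 2 h at RT. HEK293T UAS-bla cells, 2500/well, were stimulated with 9-cis-RA at 500 or 100 nM final alongside test compound for 18 h at 37 C.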

The target of experiment [19] is Retinoic acid receptor RXR-alpha (Homo sapiens) (UniProt P19793). The experiment is described as above. Conditions: HEK293T RXRa-UAS-bla, beta-lactamase ratio, antagonist mode. The method, boiled down: as §2
Chain of Retinoic acid receptor RXR-alpha (Homo sapiens) (P19793 whole entry, looked up): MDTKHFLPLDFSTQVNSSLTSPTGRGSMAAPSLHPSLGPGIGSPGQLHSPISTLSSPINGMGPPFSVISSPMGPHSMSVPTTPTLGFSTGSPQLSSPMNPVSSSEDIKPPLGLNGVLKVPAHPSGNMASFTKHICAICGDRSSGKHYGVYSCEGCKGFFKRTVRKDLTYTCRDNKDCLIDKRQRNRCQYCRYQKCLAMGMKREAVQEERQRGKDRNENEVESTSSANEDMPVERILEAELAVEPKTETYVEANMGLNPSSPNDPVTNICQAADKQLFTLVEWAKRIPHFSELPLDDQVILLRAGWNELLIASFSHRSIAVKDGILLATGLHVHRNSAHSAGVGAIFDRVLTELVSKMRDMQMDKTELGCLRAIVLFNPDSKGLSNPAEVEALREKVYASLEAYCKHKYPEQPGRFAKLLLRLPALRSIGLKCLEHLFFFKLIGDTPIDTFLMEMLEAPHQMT
In experiment [20] the target is Nuclear receptor subfamily 1 group I member 2 (Rattus norvegicus) (UniProt Q9R1A7). The experiment is described as follows: qHTS assay for small molecule activators of the rat pregnane X receptor (rPXR) signaling pathway (AID 651751; call rule not given here; note: 0% is about no effect). Conditions: rPXR reporter cells, luciferase (One-Glo), 24 h.
Chain of Nuclear receptor subfamily 1 group I member 2 (Rattus norvegicus) (Q9R1A7 whole entry, looked up): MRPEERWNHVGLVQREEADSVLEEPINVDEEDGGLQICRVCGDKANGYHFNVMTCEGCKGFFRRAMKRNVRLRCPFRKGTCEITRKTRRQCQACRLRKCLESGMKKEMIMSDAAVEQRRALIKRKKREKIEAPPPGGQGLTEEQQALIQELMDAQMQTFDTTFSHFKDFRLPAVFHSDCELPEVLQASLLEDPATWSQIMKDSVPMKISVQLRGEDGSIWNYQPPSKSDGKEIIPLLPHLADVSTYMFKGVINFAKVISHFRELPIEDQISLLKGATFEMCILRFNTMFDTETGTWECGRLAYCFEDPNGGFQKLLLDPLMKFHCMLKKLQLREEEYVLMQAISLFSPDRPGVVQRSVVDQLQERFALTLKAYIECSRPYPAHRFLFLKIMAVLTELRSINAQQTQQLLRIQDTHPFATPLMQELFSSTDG

Records with an inconclusive call do not appear. Activity calls are given as the source filed them. Unless noted, calls come from the whole dose curve; as a rule, active = well fitted curve in the direction sought with a large enough effect; inconclusive = small, poorly fitted or top-dose-only effect, or another doubt; inactive = no such curve, though single readings can be large; an effect the other way counts as inactive or inconclusive.

Chain of Estrogen receptor (Homo sapiens) (P03372 whole entry, looked up): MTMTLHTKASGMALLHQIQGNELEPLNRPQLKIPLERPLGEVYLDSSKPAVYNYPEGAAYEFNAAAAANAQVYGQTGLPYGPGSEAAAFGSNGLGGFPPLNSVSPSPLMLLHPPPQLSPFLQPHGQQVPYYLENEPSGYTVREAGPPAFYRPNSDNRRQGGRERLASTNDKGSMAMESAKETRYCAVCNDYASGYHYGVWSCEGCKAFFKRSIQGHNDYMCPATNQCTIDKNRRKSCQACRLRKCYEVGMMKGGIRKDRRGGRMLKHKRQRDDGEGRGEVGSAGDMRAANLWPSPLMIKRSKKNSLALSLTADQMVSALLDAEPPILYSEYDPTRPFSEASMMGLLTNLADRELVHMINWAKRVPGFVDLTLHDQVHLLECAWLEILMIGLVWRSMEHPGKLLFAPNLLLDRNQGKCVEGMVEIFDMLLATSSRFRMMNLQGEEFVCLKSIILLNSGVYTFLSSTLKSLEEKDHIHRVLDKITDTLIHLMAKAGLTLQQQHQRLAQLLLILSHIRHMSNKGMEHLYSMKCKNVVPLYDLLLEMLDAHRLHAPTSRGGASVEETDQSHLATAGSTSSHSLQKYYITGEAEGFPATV
Chain of Thyroid hormone receptor beta (Homo sapiens) (P10828 whole entry, looked up): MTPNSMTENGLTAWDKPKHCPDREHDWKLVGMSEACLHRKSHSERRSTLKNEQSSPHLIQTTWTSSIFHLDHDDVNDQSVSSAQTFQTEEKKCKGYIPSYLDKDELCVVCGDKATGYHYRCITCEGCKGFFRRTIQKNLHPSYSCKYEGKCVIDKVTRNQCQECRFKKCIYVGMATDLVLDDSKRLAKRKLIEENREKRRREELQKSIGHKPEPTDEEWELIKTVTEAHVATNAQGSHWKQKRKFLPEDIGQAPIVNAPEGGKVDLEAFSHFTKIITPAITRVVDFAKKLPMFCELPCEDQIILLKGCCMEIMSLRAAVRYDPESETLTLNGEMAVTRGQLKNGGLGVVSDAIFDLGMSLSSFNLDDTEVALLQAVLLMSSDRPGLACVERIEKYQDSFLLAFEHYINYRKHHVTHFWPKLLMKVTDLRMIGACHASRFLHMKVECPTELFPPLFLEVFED
Chain of Peroxisome proliferator-activated receptor alpha (Homo sapiens) (Q07869 whole entry, looked up): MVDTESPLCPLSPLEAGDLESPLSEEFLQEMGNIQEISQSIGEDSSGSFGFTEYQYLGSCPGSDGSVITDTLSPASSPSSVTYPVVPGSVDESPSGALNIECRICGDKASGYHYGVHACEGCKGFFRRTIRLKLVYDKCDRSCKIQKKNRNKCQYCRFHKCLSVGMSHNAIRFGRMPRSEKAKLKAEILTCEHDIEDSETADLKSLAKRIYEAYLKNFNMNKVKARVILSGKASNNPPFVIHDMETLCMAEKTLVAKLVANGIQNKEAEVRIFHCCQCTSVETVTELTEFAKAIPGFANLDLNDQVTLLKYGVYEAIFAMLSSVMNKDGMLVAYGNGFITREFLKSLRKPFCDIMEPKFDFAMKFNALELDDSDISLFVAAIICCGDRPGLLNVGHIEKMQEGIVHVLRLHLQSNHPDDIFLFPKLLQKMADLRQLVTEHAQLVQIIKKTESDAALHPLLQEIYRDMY
Chain of Glucocorticoid receptor (Homo sapiens) (P04150 whole entry, looked up): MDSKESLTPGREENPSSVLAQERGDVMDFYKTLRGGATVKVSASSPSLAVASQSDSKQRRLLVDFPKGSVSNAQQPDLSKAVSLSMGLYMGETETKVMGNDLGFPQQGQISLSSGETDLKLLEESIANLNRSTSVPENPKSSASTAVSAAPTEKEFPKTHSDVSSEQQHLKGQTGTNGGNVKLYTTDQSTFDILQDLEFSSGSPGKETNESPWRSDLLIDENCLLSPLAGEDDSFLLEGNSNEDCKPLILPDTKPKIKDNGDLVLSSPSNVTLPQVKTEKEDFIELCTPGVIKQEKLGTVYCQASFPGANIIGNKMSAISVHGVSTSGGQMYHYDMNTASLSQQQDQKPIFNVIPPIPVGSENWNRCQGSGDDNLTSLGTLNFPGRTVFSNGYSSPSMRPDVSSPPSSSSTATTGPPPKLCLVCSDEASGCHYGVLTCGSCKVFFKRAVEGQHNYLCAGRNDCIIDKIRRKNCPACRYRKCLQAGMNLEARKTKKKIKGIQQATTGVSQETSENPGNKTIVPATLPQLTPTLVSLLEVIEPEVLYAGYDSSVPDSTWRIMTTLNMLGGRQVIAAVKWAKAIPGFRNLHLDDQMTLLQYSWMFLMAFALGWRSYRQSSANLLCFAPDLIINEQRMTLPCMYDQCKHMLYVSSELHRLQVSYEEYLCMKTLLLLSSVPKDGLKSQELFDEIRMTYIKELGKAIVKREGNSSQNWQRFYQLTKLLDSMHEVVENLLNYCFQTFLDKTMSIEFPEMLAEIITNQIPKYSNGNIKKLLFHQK
Chain of Vitamin D3 receptor (Homo sapiens) (P11473 whole entry, looked up): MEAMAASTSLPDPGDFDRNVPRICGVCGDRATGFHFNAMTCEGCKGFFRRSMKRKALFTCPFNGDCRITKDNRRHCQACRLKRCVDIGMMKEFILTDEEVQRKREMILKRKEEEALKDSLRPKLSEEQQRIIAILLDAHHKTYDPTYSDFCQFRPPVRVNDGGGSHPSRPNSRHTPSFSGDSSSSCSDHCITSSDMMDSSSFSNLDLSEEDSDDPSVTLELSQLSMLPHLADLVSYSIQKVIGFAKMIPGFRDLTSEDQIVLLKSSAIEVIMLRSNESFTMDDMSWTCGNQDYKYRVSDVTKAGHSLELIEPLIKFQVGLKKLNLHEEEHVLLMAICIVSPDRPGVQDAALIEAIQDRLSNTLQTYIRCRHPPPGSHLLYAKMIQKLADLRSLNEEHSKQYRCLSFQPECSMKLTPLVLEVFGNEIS

In the case of `CCC[CH2][Sn]([Cl])([CH2]CCC)[CH2]CCC`, the Potency result in [1] is “inactive”. Besides, the Potency in experiment [2] was 0.398 µM (active); in experiment [5], 50.1 µM (active). For the same compound, the activation in [3] is 8.68% (inactive). For the same compound, in [4], the max response was 2.3% (inactive).
Take `O=C(O)C1(O)c2ccccc2-c2ccc(Cl)cc21` (stereo unspecified): the Potency result in experiment [1], in experiment [6], in experiment [7], in experiment [8] and in experiment [13] was “inactive” in each case. Further, the activity change % (negative = inhibition) in experiment [9] was -1.32% (inactive). Also, the activation was 13.8% (inactive) in [10], 3.02% (inactive) in experiment [11] and 9.46% (inactive) in experiment [3]. The max response was 13.5% (inactive) in experiment [4], -16.8% (inactive) in experiment [12] and -18.3% (inactive) in experiment [5].
For `CCOP(=S)(OCC)SCn1c(=O)oc2cc(Cl)ccc21`, the Potency result in experiment [1], in experiment [6], in experiment [7], in experiment [8] and in experiment [13] was “inactive” in each case. Besides, the activity change % (negative = inhibition) in experiment [9] was -26.9% (inactive). Further, the activation in experiment [10] is 2.68% (inactive). Moreover, the max response in [4] is -0.132% (inactive); in experiment [12] it was -8.7% (inactive); in experiment [5], -28.2% (inactive).
For the compound `O=S(=O)(c1ccc(Cl)cc1)c1cc(Cl)c(Cl)cc1Cl`, the Potency entry in [1], in experiment [6], in experiment [7], in [8], in experiment [14] and in experiment [13] was “inactive” each time. For the same compound, in [9], the activity change % (negative = inhibition) was 6.33% (inactive). Further, the activation in [10] is 8.22% (inactive); in experiment [11] it was 1.59% (inactive). For the same compound, the max response in [4] was -3.59% (inactive); in [12], -29.2% (inactive); in [5], -31.9% (inactive).
With `CCC(C)(C)c1ccc(O)c(C(C)(C)CC)c1`, the Potency entry in experiment [1], in [17] and in experiment [14] was “inactive” each time. Further, the compound was called inactive in experiment [15]. Further, the max response in experiment [16] was -2.29%; in experiment [18] it was -12.2%; in experiment [19], 0.417% (inactive); in [12], -16.3% (inactive); in experiment [5], -2.63% (inactive); in experiment [20], 3.81% (inactive). In [10], the activation is -0.913% (inactive). In [4], the Potency is 35.5 µM (active).
Regarding `Nc1cccc(Cl)c1Cl`, the Potency entry in experiment [1], in experiment [6], in experiment [17], in experiment [7], in experiment [2] and in experiment [8] was “inactive” each time. Moreover, the Potency result in experiment [14] and in [13] was “inactive” in each case. Besides, in [15], the compound was called inactive. Besides, the max response in experiment [16] is 30.5%; in experiment [18], -14.5%; in experiment [19], -4.45% (inactive); in experiment [4], -3.86% (inactive); in experiment [12], -14.4% (inactive); in experiment [5], -1.9% (inactive). Besides, in experiment [20], the max response was 0.634% (inactive). The activation in experiment [10] is -4.27% (inactive); in experiment [11], -2.53% (inactive); in experiment [3], -0.499% (inactive).
`CCCCCCCCCCCCCCC(Br)C(=O)O` (stereo unspecified): the Potency result in experiment [1], in [6] and in [7] was “inactive” throughout. For the same compound, the Potency in experiment [2] was 31.6 µM (active); in experiment [4], 14.1 µM (active). Moreover, the max response was 6.53% in [18], 1.85% (inactive) in experiment [12], 3.54% (inactive) in experiment [5] and -4.78% (inactive) in experiment [20]. In addition, the activation in experiment [11] was 5.98% (inactive); in experiment [3] it was -0.608% (inactive).
Regarding `O=C(NC(=O)c1c(F)cccc1F)Nc1cc(Cl)c(OC(F)(F)C(F)F)c(Cl)c1`, the Potency entry in experiment [1], in [2], in experiment [8], in experiment [14] and in [13] was “inactive” in each case. For the same compound, in experiment [15], the call was inactive. The max response is -11.9% in experiment [18]; 21.4% (inactive) in experiment [19]; -1.91% (inactive) in experiment [4]; -11.1% (inactive) in experiment [12]; -28.3% (inactive) in experiment [5]; -0.359% (inactive) in experiment [20]. Moreover, the activity change % (negative = inhibition) in [9] was -14.9% (inactive). Moreover, the activation was -1.27% (inactive) in experiment [10] and 0.0082% (inactive) in experiment [3].
